For test [1], the target named is Lysosomal acid glucosylceramidase (Homo sapiens) (UniProt P04062). Briefly: Glucocerebrosidase-p2 (AID 348; in the data active = potency below about 10 µM; note: potency is the fitted concentration of half-maximal effect). The following applies: purified GBA, blue fluorogenic substrate, 40 min. A digest of the protocol: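 Compounds titrated from 0.6 nM upwards against 0.2 nM enzyme in pH 5.9 citric acid/KH2PO4, taurocholate, tween-20; blue fluorogenic substrate 80 uM, 40 min room temperature, stopped and read Ex 365/Em 440 for AC50.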

Test [2] is described as follows: AP1 Signaling Pathway (AID 357; active = well fitted curve in either direction with a large enough effect, not every such curve was filed as active; note: % is set by controls: 0 for no effect and ±100 for the full control effect). The following applies: ME-180 AP-1-bla reporter, EGF-induced, beta-lactamase ratio, 5 h; at 7.69 µM (top of the series) unless noted. The essentials: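 AP-1-bla ME-180 cells with beta-lactamase reporter under AP-1 response element, stimulated with EC50 EGF; compounds titrated, 5 hours at 37 degrees Celsius. CCF4 read at 460/530 nm ratio; positive and negative modulators judged by AC50.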

In test [3] the target is Cytochrome P450 1A2 (Homo sapiens) (UniProt P05177). Put plainly: p450-cyp1a2 (AID 410).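 For activity change, negative = inhibition: -100% = full effect of reference inhibitor.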 Note: potency is the fitted concentration of half-maximal effect. To be noted: recombinant CYP1A2, luciferin-ME demethylation, luminescence; series mostly up to 57 µM. A digest of the protocol:
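Human CYP1A2 (20nM) demethylated Luciferin-ME at its Km (100uM) in 100mM KPO4. After 10 min compound preincubation, NADPH regeneration ran the reaction 60 min at room temperature. Luciferin was read by luminescence, normalized to 57 uM furafylline.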

Test [4] in a line: NFAT Signaling Pathway (AID 444; active = well fitted curve in either direction with a large enough effect, not every such curve was filed as active;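 note: carbachol stimulus at about its EC50 of 1 µM final; % is set by controls: 0 for no effect and ±100 for the full control effect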). The following applies: Jurkat NFAT-bla M1, carbachol, beta-lactamase ratio, 5 h; at 7.69 µM (top of the series) unless noted. The essentials:
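Jurkat cells carrying an NFAT-driven β-lactamase reporter and co-transfected muscarinic M1 receptor were treated with compound plus carbachol (1 uM final, an EC50 level) for 5 h at 37 °C. CCF4 loading followed for 1 h at RT; 460/530 nm ratio gave %activity.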

Test [5] can be described thus: Stat Signaling Pathway (AID 446; active = well fitted curve in either direction with a large enough effect, not every such curve was filed as active;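 note: ME-180 cervical cancer cells given 40 pM IL-6 alongside compound; SIE-controlled beta-lactamase reporter measured as 460/530 nm FRET emission ratio; % is set by controls: 0 for no effect and ±100 for the full control effect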). To be noted: ME-180 (cervical carcinoma) SIE beta-lactamase reporter, IL-6 stimulated, 5 h; at 7.69 µM (top of the series) unless noted. A digest of the protocol: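 IL-6/STAT signaling read in ME-180 cells via an SIE beta-lactamase reporter. Stimulus was 40 pM IL-6 (its AC50) for 5 hrs, so both activation and inhibition register.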
Test [6] concerns the target Glucocorticoid receptor (Homo sapiens) (UniProt P04150). Put plainly: GR-EFC Redistribution (AID 451). Note: potency is the fitted concentration of half-maximal effect. The following applies: CHO-K1 GR-EFC translocation, beta-gal luminescence, 2 h. A digest of the protocol:
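CHO-K1 cells stably expressing nuclear-localized β-gal enzyme acceptor and GR fused C-terminally to the enzyme donor fragment; ligand-driven nuclear translocation restores β-gal by complementation. Compounds titrated up to 46 uM final, 2 h at 37 °C; luminescence read.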

Test [7] deals with Cytochrome P450 3A4 (Homo sapiens) (UniProt P08684). Briefly: qHTS Assay for Inhibitors and Substrates of Cytochrome P450 3A4 (AID 884; active = well fitted curve in the direction sought with a large enough effect; an effect the other way counts as inactive or inconclusive; note: nearly all actives have a fitted effect of over 50% in size; note: potency is the fitted concentration of half-maximal effect). The following applies: recombinant CYP3A4, Luciferin-PPXE luminescence; series mostly up to 57.1 µM. The essentials: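 20 nM human CYP3A4 with 25 uM Luciferin-PPXE (at KM) in 200 mM KPO4, preincubated 10 min with compound; NADPH regeneration started a 60 min RT reaction. Luciferin detected by luminescence, normalized to 57 uM ketoconazole as full inhibition.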
In general terms: In qHTS, concentration-response curves come from the screen itself.

Test [8] shares this target. Put plainly: qHTS Assay for Activators of Cytochrome P450 3A4 (AID 885; active = well fitted curve in the direction sought with a large enough effect; an effect the other way counts as inactive or inconclusive; note: nearly all actives have a fitted effect of over 65% in size; note: potency is the fitted concentration of half-maximal effect). To be noted: recombinant CYP3A4, Luciferin-PPXE luminescence, 60 min; series mostly up to 57.1 µM. The essentials: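 Quantitative HTS format: compounds preincubated with 20nM human CYP3A4 and Luciferin-PPXE substrate at KM, reaction started by NADPH regeneration, stopped after 60 min, luciferase luminescence read 20 min later.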

A short description of test [9]: qHTS Assay for Lipid Storage Modulators (AID 1519). To be noted: Drosophila S3 cells, BODIPY lipid droplet/cell ratio, laser cytometry, cells loaded with oleic acid; for activity change, negative = inhibition: at 57.5 µM (top of the series). A digest of the protocol:
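Cells seeded at 5,000 per well were treated with compounds over a concentration series and loaded with oleic acid (400 uM, as added). Lipid droplet fluorescence (488 nm excitation, 500-530 nm channel) was read by laser-scanning cytometry and normalized to 20 uM Triacsin C.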

The nature of test [10]: Primary qHTS for small molecule stabilizers of the endoplasmic reticulum resident proteome: Secreted ER Calcium Modulated Protein (SERCaMP) assay (AID 1508630; active = well fitted curve in the direction sought with a large enough effect; an effect the other way counts as inactive or inconclusive; note: % is set by controls: 0 for no effect and ±100 for the full control effect). The following applies: SH-SY5Y GLuc-SERCaMP (Gaussia luciferase released on ER calcium loss) secretion, thapsigargin, luminescence; series mostly up to 38.4 µM. The essentials: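 GLuc-SERCaMP-expressing SH-SY5Y cells, pretreated 16 h with compound, are challenged with thapsigargin to empty ER calcium stores; after 4 h, coelenterazine is added directly to the medium and luminescence is imaged.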

Test [11] addresses Mitogen-activated protein kinase 10 (Mus musculus) (UniProt Q61831). Briefly: JNK3 AlphaScreen Assay (AID 530; active = well fitted curve in either direction with a large enough effect, not every such curve was filed as active). The following applies: JNK3 lysate, c-Jun phosphorylation; series mostly up to 57.1 µM. A digest of the protocol: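 JNK3 came from HepG2 lysates pre-activated with IL-1beta and TNF-alpha and phosphorylated biotinylated GST-cJun (1-79) at 10 uM ATP, pH 7.6, room temperature. Compounds were titrated. AlphaScreen signal used anti-phospho-cJun (Ser73) antibody.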
In general terms: In Alpha technology, singlet oxygen from a donor bead excites a nearby acceptor bead.

Test [12] concerns the target 3',5'-cyclic-AMP phosphodiesterase 4B (Homo sapiens) (UniProt Q07343). Put plainly: qHTS Assay for Inhibitors of PDE-IV (AID 607; active = well fitted activation curve with a large enough effect in the main read-out, with a control signal flat, not every such curve was filed as active; note: % of control where 0% means no effect). The following applies: HEK293 ACTOne CNG channel cells, membrane potential fluorescence; series mostly up to 22.9 µM. A digest of the protocol:
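Live HEK293 cells with a modified cyclic nucleotide-gated (CNG) channel report intracellular cAMP via membrane-potential dye fluorescence (ex 535/em 590 nm). Endogenous PDE-IV was targeted. Compounds were tested at up to 22.9 uM final; RO 20-1724 100 uM served as control.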

For test [13], the target named is Glucocorticoid receptor (Homo sapiens) (UniProt P04150). Put plainly: GR-GFP Redistribution (AID 450;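 active = compounds whose dose series gives a full or clear partial fitted curve of increased nuclear translocation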; note: potency is the fitted concentration of half-maximal effect). The following applies: U2OS GR-GFP nuclear translocation, laser cytometry, 2 h.
A short description of test [14]: Confirmation and Secondary Assay for Modulators of Hemoglobin Beta Chain Splicing at IVS2 654 locus (AID 910; active = well fitted curve in the direction sought with a large enough effect; an effect the other way counts as inactive or inconclusive;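 note: per-well total GFP intensity by laser scanning cytometry after 2-day treatment; % of control where 0% means no effect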). To be noted: HeLa EGFP-654 splicing reporter, GFP fluorescence, 48 h; series mostly up to 38.3 µM. A digest of the protocol:
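HeLa cells stably carrying EGFP interrupted by mutant beta-globin IVS2-654 intron (CMV-driven) were treated with compound for 2 days at 37C; corrected splicing was scored as total peak GFP intensity per well (488 nm excitation, 500-520 nm emission).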

Test [15] is described as follows: Confirmation and Secondary Assay for Modulators of Hemoglobin Beta Chain Splicing at IVS2 705 locus (AID 930; active = well fitted curve in the direction sought with a large enough effect; an effect the other way counts as inactive or inconclusive;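 note: HeLa cells stably expressing the EGFP-705 splicing reporter; GFP fluorescence per well restored by corrected splicing of the IVS2-705 intron in EGFP; % of control where 0% means no effect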). To be noted: HeLa EGFP-705 splicing reporter, GFP fluorescence, 48 h; series mostly up to 38.3 µM. A digest of the protocol:
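Fluorescence gain (488 nm laser, 500-520 nm PMT) reflects restored correct splicing of a mutant IVS2-705 intron inside EGFP in stably transfected HeLa cells after 2-day compound treatment.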

For test [16], the target named is Ubiquitin carboxyl-terminal hydrolase 1 (Homo sapiens) (UniProt O94782). Briefly: Inhibitors of USP1/UAF1: Pilot qHTS (AID 504865; active = well fitted curve in the direction sought with a large enough effect; an effect the other way counts as inactive or inconclusive;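 note: rhodamine fluorescence freed from ubiquitin-rhodamine substrate followed over time; top concentration of the series differs between compounds; % is set by controls: 0 for no effect and ±100 for the full control effect; nearly all actives have a fitted effect of over 35% in size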). The following applies: purified USP1/UAF1, Ub-rhodamine cleavage fluorescence; series mostly up to 54.9 µM. A digest of the protocol: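 USP1/UAF1 complex (1nM) preincubated with compound 15 min at room temperature, then Ub-Rho substrate (150nM final) added. Fluorescence read kinetically at 480/540 nm, 6 reads every 60 seconds. Buffer: 50mM HEPES pH 7.8, 0.5mM EDTA, 0.1 mg/ml BSA, 1mM TCEP, 0.01% Tween-20.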

The mark [17] stands for this setting: measured here: cell count channel max response.
The mark [18] stands for this setting: measured here: lipid channel max response.

SMILES strings stand for the structures. Inconclusive results are not listed. Calls of active or inactive are those of the source. Unless noted, calls come from the whole dose curve. A value given as a limit tells only on which side of the number the result lay.

Sequence of Cytochrome P450 3A4 (Homo sapiens) (P08684 whole entry, looked up): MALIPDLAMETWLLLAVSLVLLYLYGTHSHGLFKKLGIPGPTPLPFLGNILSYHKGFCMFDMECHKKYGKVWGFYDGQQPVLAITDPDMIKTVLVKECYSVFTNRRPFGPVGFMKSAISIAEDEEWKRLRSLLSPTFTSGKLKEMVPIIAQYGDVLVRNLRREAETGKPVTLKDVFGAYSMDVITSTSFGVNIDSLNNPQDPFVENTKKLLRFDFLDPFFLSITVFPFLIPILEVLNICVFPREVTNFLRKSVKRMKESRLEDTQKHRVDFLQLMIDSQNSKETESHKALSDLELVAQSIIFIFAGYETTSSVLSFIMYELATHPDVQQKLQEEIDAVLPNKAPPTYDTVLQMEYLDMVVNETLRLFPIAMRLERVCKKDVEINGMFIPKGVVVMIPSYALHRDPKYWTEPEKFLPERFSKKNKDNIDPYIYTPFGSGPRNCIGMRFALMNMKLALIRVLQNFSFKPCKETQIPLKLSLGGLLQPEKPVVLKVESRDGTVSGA
Sequence of Lysosomal acid glucosylceramidase (Homo sapiens) (P04062 whole entry, looked up): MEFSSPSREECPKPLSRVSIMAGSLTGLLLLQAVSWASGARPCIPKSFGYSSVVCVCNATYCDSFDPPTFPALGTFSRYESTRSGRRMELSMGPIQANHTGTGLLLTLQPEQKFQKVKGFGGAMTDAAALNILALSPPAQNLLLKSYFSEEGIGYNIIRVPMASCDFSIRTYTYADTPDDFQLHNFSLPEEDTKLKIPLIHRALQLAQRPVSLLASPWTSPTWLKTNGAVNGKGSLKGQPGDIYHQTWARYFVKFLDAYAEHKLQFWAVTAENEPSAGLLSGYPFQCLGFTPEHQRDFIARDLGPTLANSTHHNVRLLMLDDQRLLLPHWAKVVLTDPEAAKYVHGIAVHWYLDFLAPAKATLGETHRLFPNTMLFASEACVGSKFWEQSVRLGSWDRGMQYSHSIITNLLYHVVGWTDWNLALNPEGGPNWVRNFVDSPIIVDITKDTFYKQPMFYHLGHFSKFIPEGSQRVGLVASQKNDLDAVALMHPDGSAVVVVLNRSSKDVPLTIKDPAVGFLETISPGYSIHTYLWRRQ
Sequence of Cytochrome P450 1A2 (Homo sapiens) (P05177 whole entry, looked up): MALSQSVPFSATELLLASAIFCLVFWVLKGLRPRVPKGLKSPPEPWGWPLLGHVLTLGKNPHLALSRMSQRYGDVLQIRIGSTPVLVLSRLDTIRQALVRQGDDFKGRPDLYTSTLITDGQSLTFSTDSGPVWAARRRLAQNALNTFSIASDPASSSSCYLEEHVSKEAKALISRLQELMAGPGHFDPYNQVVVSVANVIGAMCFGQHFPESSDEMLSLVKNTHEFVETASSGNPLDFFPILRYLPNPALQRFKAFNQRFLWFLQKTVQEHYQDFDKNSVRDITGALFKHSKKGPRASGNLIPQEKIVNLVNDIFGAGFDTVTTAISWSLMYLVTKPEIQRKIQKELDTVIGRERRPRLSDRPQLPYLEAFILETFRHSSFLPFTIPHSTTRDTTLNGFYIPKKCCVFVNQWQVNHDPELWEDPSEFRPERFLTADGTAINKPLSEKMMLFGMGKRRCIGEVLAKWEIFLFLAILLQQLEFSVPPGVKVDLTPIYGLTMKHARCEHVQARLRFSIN
Sequence of Glucocorticoid receptor (Homo sapiens) (P04150 whole entry, looked up, the tested form may be a part): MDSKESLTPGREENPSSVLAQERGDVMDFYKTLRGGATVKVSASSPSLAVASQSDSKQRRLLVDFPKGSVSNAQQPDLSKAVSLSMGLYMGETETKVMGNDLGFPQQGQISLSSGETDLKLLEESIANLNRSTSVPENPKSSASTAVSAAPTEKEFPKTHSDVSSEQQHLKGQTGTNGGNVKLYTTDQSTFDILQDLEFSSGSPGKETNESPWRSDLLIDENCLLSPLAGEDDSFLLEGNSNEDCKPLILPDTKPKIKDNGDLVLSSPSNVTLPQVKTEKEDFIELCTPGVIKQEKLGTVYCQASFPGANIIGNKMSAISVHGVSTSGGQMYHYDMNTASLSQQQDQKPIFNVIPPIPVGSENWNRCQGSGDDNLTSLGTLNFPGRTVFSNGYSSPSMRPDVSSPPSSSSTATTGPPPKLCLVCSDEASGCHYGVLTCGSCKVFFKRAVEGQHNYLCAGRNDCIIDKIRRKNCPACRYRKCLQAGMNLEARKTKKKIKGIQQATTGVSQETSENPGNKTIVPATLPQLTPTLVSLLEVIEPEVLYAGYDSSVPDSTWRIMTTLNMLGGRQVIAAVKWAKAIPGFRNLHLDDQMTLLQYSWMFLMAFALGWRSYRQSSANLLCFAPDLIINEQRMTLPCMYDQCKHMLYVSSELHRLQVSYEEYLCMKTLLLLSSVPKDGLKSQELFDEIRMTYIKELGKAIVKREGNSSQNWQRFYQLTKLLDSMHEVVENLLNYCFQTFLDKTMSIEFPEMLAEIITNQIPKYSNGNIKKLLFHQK
Sequence of 3',5'-cyclic-AMP phosphodiesterase 4B (Homo sapiens) (Q07343 whole entry, looked up): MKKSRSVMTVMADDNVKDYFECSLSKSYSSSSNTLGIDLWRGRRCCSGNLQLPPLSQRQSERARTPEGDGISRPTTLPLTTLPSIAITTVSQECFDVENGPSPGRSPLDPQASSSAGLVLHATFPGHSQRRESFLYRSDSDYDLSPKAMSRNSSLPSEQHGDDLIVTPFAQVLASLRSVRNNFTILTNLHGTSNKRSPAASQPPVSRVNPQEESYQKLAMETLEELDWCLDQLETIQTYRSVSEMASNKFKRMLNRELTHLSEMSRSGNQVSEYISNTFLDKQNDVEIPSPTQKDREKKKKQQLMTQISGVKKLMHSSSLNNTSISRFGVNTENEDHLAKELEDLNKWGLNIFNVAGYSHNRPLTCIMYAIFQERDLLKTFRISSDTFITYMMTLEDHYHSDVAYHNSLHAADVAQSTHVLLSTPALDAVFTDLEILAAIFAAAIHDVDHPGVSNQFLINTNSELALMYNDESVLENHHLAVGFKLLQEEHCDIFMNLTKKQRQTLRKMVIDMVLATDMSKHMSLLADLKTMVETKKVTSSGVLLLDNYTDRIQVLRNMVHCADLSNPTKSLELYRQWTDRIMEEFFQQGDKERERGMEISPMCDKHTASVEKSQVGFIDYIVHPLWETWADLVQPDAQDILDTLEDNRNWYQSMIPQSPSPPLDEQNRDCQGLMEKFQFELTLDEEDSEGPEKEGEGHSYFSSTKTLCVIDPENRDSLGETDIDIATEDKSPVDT
Sequence of Ubiquitin carboxyl-terminal hydrolase 1 (Homo sapiens) (O94782 whole entry, looked up): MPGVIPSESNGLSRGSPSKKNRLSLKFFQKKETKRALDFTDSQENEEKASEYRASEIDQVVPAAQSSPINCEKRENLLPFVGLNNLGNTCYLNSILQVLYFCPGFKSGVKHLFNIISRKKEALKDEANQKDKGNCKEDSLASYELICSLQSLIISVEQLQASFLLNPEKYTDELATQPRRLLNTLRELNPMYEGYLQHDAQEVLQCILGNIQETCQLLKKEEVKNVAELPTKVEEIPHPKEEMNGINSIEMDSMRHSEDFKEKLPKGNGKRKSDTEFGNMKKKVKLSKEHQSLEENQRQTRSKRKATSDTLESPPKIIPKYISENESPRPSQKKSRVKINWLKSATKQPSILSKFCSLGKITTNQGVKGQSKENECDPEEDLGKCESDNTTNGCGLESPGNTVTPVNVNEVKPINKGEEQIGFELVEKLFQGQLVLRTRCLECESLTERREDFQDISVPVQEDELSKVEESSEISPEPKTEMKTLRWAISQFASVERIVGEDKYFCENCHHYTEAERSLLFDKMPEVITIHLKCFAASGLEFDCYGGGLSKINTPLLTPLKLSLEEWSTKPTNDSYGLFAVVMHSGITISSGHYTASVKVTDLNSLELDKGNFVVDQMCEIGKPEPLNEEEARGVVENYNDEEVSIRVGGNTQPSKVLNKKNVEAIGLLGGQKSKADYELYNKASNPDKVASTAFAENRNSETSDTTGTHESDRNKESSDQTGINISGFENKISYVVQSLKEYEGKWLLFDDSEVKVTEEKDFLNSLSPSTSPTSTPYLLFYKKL

Regarding `O=C(c1cnccn1)N1CCC[C@@]2(CCN(c3ccncc3)C2)C1`, the Potency in test [1] was > 11.4 µM (inactive); in test [6], > 46 µM (inactive); in [7], 3.16 µM (active). Further, the activity change, negative = inhibition in [2] is -3.24% (inactive); in test [4], 1.53% (inactive); in [9] it was 3.16% (inactive). Besides, the Potency result in test [3], in test [8] and in [10] was “inactive” throughout. Further, the activity, negative = inhibition in [5] is 5.94% (inactive). In addition, the max response was found to be 6.74% in test [9] (setting [17]) and 12.1% in test [9] (setting [18]).

As to `O=C(c1ccco1)N1CCC[C@@]2(CCN(Cc3nccs3)C2)C1`, the Potency in test [1] was > 11.4 µM (inactive); in test [6] it was > 46 µM (inactive). Moreover, the Potency result in test [3], in [12], in test [8] and in [10] was “inactive” in each case. Further, the activity change, negative = inhibition in test [4] is -14% (inactive); in [9], 4.23% (inactive). Moreover, the activity, negative = inhibition in test [5] is -3.91% (inactive). The outcome in test [11] was inactive. Also, the max response in test [9] (setting [17]) was determined as 5.76%; in [9] (setting [18]) it was 12.9%.

Turning to `Cn1cccc1C(=O)N1CCC2(CC1)CCN(c1ccccc1)CC2`, the Potency in [1] was > 11.4 µM (inactive); in [3] it was 12.6 µM (active); in [6], > 46 µM (inactive); in test [8] it was 15.8 µM (active). Also, the activity change, negative = inhibition in test [4] is 20.8% (inactive); in test [9] it was 5.03% (inactive). Also, the activity, negative = inhibition in test [5] is -1.51% (inactive). Also, the Potency result in [12], in test [7] and in test [10] was “inactive” in each case. For the same compound, the figures for the max response in [9] (setting [17]) and in [9] (setting [18]) were 9.38% and 16.6%, respectively.

For `COc1ccccc1CN1CCCC2(CCNCC2)C1`, the Potency is > 11.4 µM (inactive) in [1] and > 46 µM (inactive) in test [6]. Also, the Potency entry in test [3], in [12] and in [10] was “inactive” throughout. Further, the activity change, negative = inhibition in test [4] is -29.2% (inactive); in test [9], 6.8% (inactive). For the same compound, in test [5], the activity, negative = inhibition was 2.38% (inactive). For the same compound, in test [11], the compound was called inactive. Moreover, the max response in test [9] (setting [17]) came to 4.5%; in test [9] (setting [18]) it was 14.4%.

For `COCCNc1ccnc(-c2ccccc2CN(C)C)n1`, the Potency in test [1] is > 11.4 µM (inactive); in [3], 5.01 µM (active); in [13] it was > 46 µM (inactive); in test [6] it was > 46 µM (inactive). Moreover, the activity change, negative = inhibition was -0.192% (inactive) in [4] and 1.95% (inactive) in test [9]. The activity, negative = inhibition in [5] was 11.3% (inactive). For the same compound, the call in test [11], in test [14] and in test [15] was inactive. Further, the Potency entry in test [12], in test [16] and in test [10] was “inactive” in each case. Besides, the results for the max response in test [9] (setting [17]) and in test [9] (setting [18]) were -5.81% and 7.72%, respectively.

For the compound `O=C(Oc1ccccc1)N1CCC2(CC1)CN(c1ccccc1)C2`, the Potency in [1] is > 11.4 µM (inactive); in test [3], 15.8 µM (active); in [6], > 46 µM (inactive); in test [8], 15.8 µM (active). Moreover, the results for the activity change, negative = inhibition in test [4] and in [9] were -1.1% (inactive) and 1.33% (inactive), respectively. In [5], the activity, negative = inhibition is -0.517% (inactive). For the same compound, the Potency result in test [12] and in [10] was “inactive” in each case. Moreover, the figures for the max response in [9] (setting [17]) and in test [9] (setting [18]) were -10.5% and -7.26%, respectively.

Regarding `O=C(Nc1ccccc1)N1CCC2(CC1)CCN(C(=O)c1ccncc1)CC2`, the Potency is > 11.4 µM (inactive) in test [1] and > 46 µM (inactive) in test [6]. Further, the activity change, negative = inhibition in test [4] was -7.39% (inactive); in test [9], 7.6% (inactive). Moreover, the activity, negative = inhibition in test [5] is 2.23% (inactive). In addition, in [11], the outcome was inactive. Moreover, the Potency entry in test [12] and in test [10] was “inactive” throughout. Moreover, the results for the max response in test [9] (setting [17]) and in test [9] (setting [18]) were 12.3% and 27.7%, respectively.
